Screening results from PubChem.
Most compounds without a hit are left out; they make up all but 11% or so of the library.
BAZ2B inh: inhibitors of human BAZ2B bromodomain; AlphaScreen BAZ2B-H3K14Ac peptide displacement; Potency, µM (doses to about 114 µM), for inactives: at the highest dose activity change, negative = inhibition, most hits filed as inhibitors; actives 4.4% (n = 360,000); also: % is scaled to controls: 0 for no effect and ±100 for the full control effect; nearly all actives have a fitted effect of over 60% in size
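Multi-concentration screen (max 110 uM) measuring displacement of acetylated histone H3 peptide from BAZ2B by AlphaScreen, using 50 nM protein, 50 nM peptide and 10 ug/mL streptavidin donor plus Ni-chelate acceptor beads.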
JMJD2A Tudor: JMJD2A Tudor domain (human) inhibition | AID 504339 | O75164 | AlphaScreen JMJD2A-Tudor / H3K4me3 peptide binding | actives 4.4% (n = 390,000) | Potency, µM (titrated, usually from 114 µM), without a hit: at the top dose activity change, negative = inhibition, most hits filed as inhibitors; also: % is scaled to controls: 0 for no effect and ±100 for the full control effect; nearly all actives have a fitted effect of over 50% in size
G9a block: G9a (human) methyltransferase inhibition; Q96KQ7; G9a H3K9 monomethylation, AlphaScreen, 2 h; Potency, µM (series often up to 102 µM), for inactives: top-dose activity, negative = inhibition, actives largely listed as inhibitors; actives 8.8% (n = 350,000); also: % is scaled to controls: 0 for no effect and ±100 for the full control effect; nearly all actives have a fitted effect of over 75% in size
Target sequence (Q96KQ7 913-1193 limits assumed): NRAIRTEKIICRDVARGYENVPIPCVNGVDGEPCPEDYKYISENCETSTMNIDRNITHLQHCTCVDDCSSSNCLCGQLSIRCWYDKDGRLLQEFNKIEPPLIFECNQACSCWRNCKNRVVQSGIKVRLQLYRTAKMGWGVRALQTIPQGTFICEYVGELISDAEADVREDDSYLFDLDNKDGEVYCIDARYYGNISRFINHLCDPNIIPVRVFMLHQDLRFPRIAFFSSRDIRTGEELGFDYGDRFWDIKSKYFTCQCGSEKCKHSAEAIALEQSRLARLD
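Methyltransferase reactions run at room temperature for 2 h (20 nM enzyme, 500 nM biotin-H3K9 peptide, 20 uM SAM) after a 15 min compound preincubation; product detected by AlphaScreen beads and anti-H3K9me1 antibody.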
HP1b chromo inh: HP1-beta chromodomain-methylated histone interaction inhibition | P83916 | AlphaScreen HP1-beta / biotin-H3K9me3 peptide binding | Potency, µM (doses to about 114 µM), for the others: at the highest dose activity change, negative = inhibition, most hits filed as inhibitors | actives 0.56% (n = 390,000) | AID 540317; also: nearly all actives have a fitted effect of over 70% in size
Target sequence (P83916 whole entry, looked up): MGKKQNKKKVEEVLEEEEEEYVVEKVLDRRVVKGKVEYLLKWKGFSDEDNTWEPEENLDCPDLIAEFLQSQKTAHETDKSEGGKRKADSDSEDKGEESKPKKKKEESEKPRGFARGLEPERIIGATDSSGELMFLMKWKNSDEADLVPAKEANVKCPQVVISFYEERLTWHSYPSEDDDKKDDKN
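AlphaScreen: HP1-beta (50 nM) preformed 30 min with biotin-H3(1-18)K9me3 peptide (50 nM) in PBS pH 7.4, 0.01% Tween-20. Compound added for 30 min at RT, then streptavidin donor/nickel chelate acceptor beads (10 ug/mL) for 30 min.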
L3MBTL1 block: inhibitors of human L3MBTL1; AlphaScreen L3MBTL1–H3K9me1 peptide binding; AID 485360; actives 0.66% (n = 230,000); Q9Y468; Potency, µM (titrated, usually from 57.1 µM), without a hit: top-dose activity, negative = inhibition, usual class: inhibitors; also: % is scaled to controls: 0 for no effect and ±100 for the full control effect; nearly all actives have a fitted effect of over 60% in size
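First, the protein-peptide complex forms for 30 min at room temperature (L3MBTL1 50 nM, biotinylated H3K9me1 peptide 75 nM). Next, compounds are pin-transferred and incubated 30 min. Finally, AlphaScreen beads are added and read after 30 min.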
The depositor's hits bear a star; ? = inconclusive; / = not tested or not shown; [ ] = remark or other dose. Calls follow the shape of the dose curve; as a rule, active = well fitted inhibition curve with a large enough effect; inconclusive = small, poorly fitted or top-dose-only effect; inactive = no such curve, though single readings can be large or run the other way. Potency is read from the fitted curve at half-maximal effect.

SMILES	BAZ2B inh	JMJD2A Tudor	G9a block	HP1b chromo inh	L3MBTL1 block
CCOC(=O)c1c(N)n(-c2ccccc2CC)c2nc3ccccc3nc12	8%	-12%	-15%[59 µM]	49%	/
COCCCn1c(SCC(=O)Nc2ccccc2OC)nc2c(sc3ccccc32)c1=O	-3%	-23%	-18%[59 µM]	44%	/
C/C(=C\C(=O)c1ccc(C)o1)Nc1ccc(C(=O)O)cc1C	?	28µM*	71µM*	-9%	-11%
O=C(O)CCc1ccc(-c2ccccc2)n1Cc1ccco1	50µM*	?	32µM*	3%	/
N#CN1CCC(NC(=O)c2ccc(C(F)(F)F)cc2)CC1	/	-12%	/	/	/
COc1ccc(S(=O)(=O)N2CCOCC2)cc1NC(=O)COc1ccc2c(C)cc(=O)oc2c1	/	-12%	/	35%	-1%
O=C(CC(c1ccc(F)cc1)c1ccco1)N1CCOCC1 (configuration not stated)	12%	-13%	-29%	48%	14%
CCN(CC)CCCOc1ccc(Cl)c(Cl)c1	?	0.89µM*	10µM*	-49%	3%
CNC(C)C#Cc1ccc2sc3cccc(OC)c3c(=O)c2c1 (configuration not stated)	-7%	-22%	71µM*	27%	3%
CC(=S)/C=C1\Sc2ccccc2N1C	50µM*	?	?	?	-14%
CCOc1nc(Nc2ccc(OC)c(Cl)c2)nc(N2CCN(c3ccc(OC)cc3)CC2)n1	11µM*	35µM*	11µM*	?	/
Oc1ccc(-c2csc(-c3cccnc3)n2)c(O)c1	/	-24%	-5%	22%	1%
CC(=O)Nc1ccc2nc(-c3ccco3)[nH]c2c1	-18%	4%	?	9%	9%
Cc1cccc(CCNC(=O)c2nc(-c3ccc(Cl)cc3)n3c2CCCCC3)c1	10µM*	14µM*	11µM*	-23%	/
Cc1cccc(Nc2nc(NCc3ccco3)c3ccccc3n2)c1	?	?	18µM*	-10%	-3%
O=C1CCC(=O)N1CO	/	/	-21%[12.7 µM]	/	/
CN(C)CCNC(=O)c1scc2c1CCCC2	?	89µM*	/	25%	/
CC(=O)Nc1c([N+](=O)[O-])cc2[nH]c(=O)[nH]c2c1[N+](=O)[O-]	-20%	-12%[11.4 µM]	32µM*	-2%	-7%
CCCN(CCO)C1CCN(CCc2ccccc2)CC1	-28%	-1%	50µM*	21%	/
CCc1ccccc1NC(=O)c1ccc2c(c1)CCCN2S(C)(=O)=O	3%	-13%	-14%[59 µM]	15%	/
CCC(CC)C(=O)Nc1cccc(C(=O)NCc2ccco2)c1	56µM*	?	?	16%	?
O=C(Cn1c(-c2ccco2)nc2ccccc21)N1CCCCC1	-35%[57.1 µM]	-14%	34%[0.501 µM]	34%	-7%
O=[N+]([O-])c1cccc(-c2ccc(CN3CCCCC3)o2)c1	-36%	-20%	/	17%	-3%
Cn1cnc([N+](=O)[O-])c1Nc1ccc(O)cc1	-17%	-14%	25µM*	12%	-6%
Clc1ccccc1-c1nn2c(-c3ccncc3)nnc2s1	0%	?	3.2µM*	?	5%
SMILES	BAZ2B inh	JMJD2A Tudor	G9a block	HP1b chromo inh	L3MBTL1 block
COC(=O)c1c(N)sc(Cc2ccccc2)c1C	?	-13%	-11%[0.501 µM]	25%	-3%
O=C(COC(=O)c1ccc(Cl)c([N+](=O)[O-])c1)Nc1ccccc1OC(F)F	0%	2%	1.6µM*	19%	-10%
O=S(=O)(NCC(c1ccco1)N1CCc2ccccc21)c1ccccc1 (configuration not stated)	40µM*	?	45µM*	?	?
COc1ccc(C(=O)Nc2cccc(OC(=O)c3ccco3)c2)cc1	13%	-14%	50µM*	-10%	/
S=C(Nc1ccccc1)Nc1ccc2cn[nH]c2c1	-17%	-16%	/	22%	19%
COc1ccccc1NC(=O)C1(C)Cc2ccccc2C(=O)O1 (configuration not stated)	-4%	-3%	50µM*	26%	-1%
COc1ccccc1N1CCN(S(=O)(=O)c2c(C)sc3ncn(CC(=O)N(C)c4ccc(C(C)C)cc4)c(=O)c23)CC1	-11%	-26%	-48%[59 µM]	21%	/
COc1ccc(-c2[nH]c(-c3ccc4c(c3)OCO4)nc2-c2ccccc2)cc1	?	?	?	-21%	-23%
COc1ccc(-n2c(SC)nc(O)c(Cc3ccccc3)c2=O)cc1	-9%	-13%	40µM*	11%	6%
Cc1ccc2nc(SCC(=O)Nc3ccc(F)c([N+](=O)[O-])c3)[nH]c2c1	?	-31%	?	-3%	-6%
CCCCN=C1NN=C(c2ccc3c(c2)OCCO3)CS1	/	-35%	45µM*	18%	/
COc1cc([N+](=O)[O-])cc(/C=N/NC(=O)c2ccc(NC(=O)c3ccc(C)cc3)cc2)c1O	12%	0%[57.1 µM]	24%	36%	-2%
Cc1ccn2cc(CCNC(=O)COc3ccccc3)nc2c1	-9%	-12%[11.4 µM]	-2%	-7%	-4%
CC(NC(=O)CSc1nc(-c2cccc(Cl)c2)nc2cc(=O)[nH]n12)c1nc2ccccc2n1C (configuration not stated)	-8%	-8%	5%[59 µM]	13%	/
CCN1CCN(Cc2ccc(NC(=O)c3cc(NC(=O)c4cnn(-c5ccccc5)c4N)cc(OC)c3)cc2C(F)(F)F)CC1	?	?	?	-17%	/
O=C1CCCc2cc(S(=O)(=O)NCC3CCC(C(=O)Nc4ccccc4F)CC3)ccc2N1 (configuration not stated)	1%	-7%	9%[59 µM]	20%	/
O=C1CC(N2CCN(c3ccc(O)cc3)CC2)C(=O)N1c1ccc2c(c1)OCO2 (configuration not stated)	-22%	?	16µM*	?	-21%
O=c1cc(-c2ccco2)nc(SCc2cccc(Cl)c2)[nH]1	29%	9%	/	13%	36%
CC(C)c1cc2c(c(O)c1O)[C@@]13CCCC(C)(C)C1CC2OC3=O (some centres not stated)	-38%	40µM*	0.89µM*	?	/
CCc1ccccc1NC(=S)N1CCNC(=O)C1CC(=O)OC (configuration not stated)	-14%	45µM*	-20%	-1%	-2%
CCn1cc(Cl)c(C(=O)Nc2nc3ccccc3n2CCN2CCCCC2)n1	79µM*	?	-4%	4%	-11%
COc1cc(OC)c(-c2cc(C(=O)NCc3ccc(F)cc3)c3c(-c4ccccc4)[nH]nc3n2)cc1OC	-21%	-19%	4%[59 µM]	45%	/
